Activity calls are given as the source filed them. The calls were made as follows: active = hit-call score of the fitted dose curve at least 0.9, where 1 is the maximum; inactive = score below 0.9.
These compounds were tested against Peroxisome proliferator-activated receptor gamma (Homo sapiens) (UniProt P37231) (assay: ATG_hPPARg_EcoTox2: Attagene TRANS-FACTORIAL EcoTox-2 HepG2 Assay for human Peroxisome Proliferator-activated Receptor gamma (PPARg)).
Chain of Peroxisome proliferator-activated receptor gamma (Homo sapiens) (P37231 whole entry, looked up): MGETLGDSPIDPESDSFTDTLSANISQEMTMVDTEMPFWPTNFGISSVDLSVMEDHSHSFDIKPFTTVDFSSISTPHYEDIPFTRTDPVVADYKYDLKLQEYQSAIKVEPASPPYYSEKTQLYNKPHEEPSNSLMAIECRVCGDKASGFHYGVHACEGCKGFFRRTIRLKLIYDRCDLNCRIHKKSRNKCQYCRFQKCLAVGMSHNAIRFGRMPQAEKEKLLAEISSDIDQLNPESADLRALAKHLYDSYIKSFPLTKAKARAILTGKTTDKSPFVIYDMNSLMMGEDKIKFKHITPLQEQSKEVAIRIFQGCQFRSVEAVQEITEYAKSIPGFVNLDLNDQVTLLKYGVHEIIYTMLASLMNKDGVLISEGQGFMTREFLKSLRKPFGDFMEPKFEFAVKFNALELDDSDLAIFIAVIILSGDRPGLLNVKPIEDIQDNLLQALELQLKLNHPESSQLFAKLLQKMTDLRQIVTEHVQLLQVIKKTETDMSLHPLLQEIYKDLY
Procedure: ATG_EcoTox2 is a cell-based, multiplexed assay created by modifying the existing Attagene TRANS-FACTORIAL system to include a panel of nuclear receptors from some or all the following species: human (Homo sapiens), african clawed frog (Xenopus laevis), rainbow trout (Oncorhynchus mykiss), japanese medaka (Oryzias latipes), and zebrafish (Danio rerio). The ECOTOX2-FACTORIAL format uses HepG2, a human liver cell line, with measurements taken at 24 hours after chemical dosing in a 24-well plate. ATG_hPPARg_EcoTox2 is one of 29 assay components calculated in the ATG_EcoTox2 assay. It is designed to make measurements of mRNA induction, a form of inducible reporter, as detected with fluorescence intensity signals by Reverse transcription polymerase chain reaction (RT-PCR) and Capillary electrophoresis technology.The assay endpoint ATG_hPPARg_EcoTox2 was analyzed in the positive analysis fitting direction relative to DMSO as the negative control and baseline of activity. Using a type of inducible reporter, measures of mRNA for gain-of-signal activity can be used to understand the reporter gene at the transcription factor-level as they relate to the gene PPARg. Furthermore, this assay endpoint can be referred to as a primary readout, because this assay has produced multiple assay endpoints where this one serves a reporter gene function. To generalize the intended target to other relatable targets, this assay endpoint is annotated to the nuclear receptor intended target family, where the subfamily is non-steroidal.
Human liver HepG2 cells are transiently transfected with multiple reporter transcription units (MRTUs) in 6-well plates using FuGene 6 reagent (Roche; 3 ml FuGene/1 mg DNA). The MRTU constructs are regulated by a cis-regulating element (promoter). Each RTU expresses a GAL4-UAS that regulates the transcription of a nearby target reporter gene sequence. A major difference between the CIS and TRANS system is that in CIS activities of endogenous TFs are measured, whereas the TRANS assay evaluates changes in activities of exogenous, chimeric NR-Gal4 proteins. […] At the end of 24 hour incubation, total RNA was isolated using TriZol reagent (Invitrogen). The isolated RNA is then reverse-transcribed using oligo(dT) primer and Mo-MLV reverse transcriptase (Invitrogen) with DNAse I (Ambion) treatment for 30 min. The one-tenth of the produced cDNA was amplified by PCR using Taq DNA polymerase (Invitrogen) and two reporter sequence-specific primers. The PCR products were fluorescently labeled by primer extension with 6-arboxyfluorescein (6-FAM) 5'-labeled reporter sequence-specific primer (2 min at 95 C, 20 s at 68 C and 10 min at 72 C) and these products were digested with 5U of HpaI (New England Biolabs) for 2h at 37 C. The fragments were purified using Qiaquick PCR columns (Qiagen), analyzed on an ABI 3130xL genetic analyzer (Applied Biosystems) with peak positions identified by using a set of X-rhodamine (ROX)-labeled MapMarker1000 molecular weight standards (BioVentures). The raw capillary electrophoresis data was processed using Attagraph software (Attagene).
`C=C(c1ccc(C(=O)O)cc1)c1cc2c(cc1C)C(C)(C)CCC2(C)C` was tested, and the AC50 was 1.1 µM (active).
For `C[C@]12C=CC(=O)C=C1CC[C@@H]1[C@@H]2C(=O)C[C@@]2(C)[C@H]1CC[C@]2(O)C(=O)CO`, the outcome was “inactive”.
In the case of `CC(C)(Oc1ccc(C2CC2(Cl)Cl)cc1)C(=O)O` (configuration not stated), the AC50 is reported as 37.3 µM (active).
`CC(C)(Oc1ccc(Cl)cc1)C(=O)O` was tested, and the AC50 was 80.6 µM (active).
In the case of `C[C@@H]1C[C@H]2[C@@H]3CCC4=CC(=O)C=C[C@]4(C)[C@@]3(F)[C@@H](O)C[C@]2(C)[C@@]1(O)C(=O)COP(=O)(O)O`, the outcome is reported as “inactive”.
With `Cc1nc(-c2ccc(C(F)(F)F)cc2)sc1C(=O)NCc1ccc(OC(C)(C)C(=O)O)cc1` the AC50 was 1.29 µM (active).
`CC(C)(Oc1ccc(CCNC(=O)c2ccc(Cl)cc2)cc1)C(=O)O` was tested, and the AC50 was 14 µM (active).

— PubChem BioAssay AID2284351 (EPA ToxCast)
